For 36 compounds, growth results are on record in PubChem BioAssay (NCI).

Compounds without any hit were thinned out: in the full panel of roughly 83,000, 20% have a hit.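 Note: values are percent growth. 100 is the growth of untreated cells, values between 100 and 0 indicate rising inhibition; between -100 and 0 indicates cell death.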 Unmarked numbers belong to inactive results. Activity calls are given as the source filed them. Rule for the calls: active = growth percent below 10; inactive = the rest.

The test system of the assay is A498 renal. Put plainly: NCI-60 one-dose screen, 48 h (100 = growth as untreated, 0 = no growth, -100 = all killed). Conditions: 10 µM unless noted.
Turning to `COCCOc1ccc2ncc(C#Cc3cncc(C(=O)Nc4ccc(CN5CCN(C)CC5)c(C(F)(F)F)c4)c3)n2n1`, the growth was -50.4% (active).
Then `CCOC(=O)c1c(N)c(C#N)cn1Cc1ccc(Cl)cc1Cl`, with 73.5%; and `Cc1ccc(Nc2nc(SC(C)C)nc(-c3ccccc3)c2C#N)cc1`, with 62.3%.
On to `O=C(CSc1nc2ccccc2c(=O)n1-c1ccc(Cl)c(Cl)c1)Nc1ccc(S(=O)(=O)Nc2ccc(Cl)nn2)cc1`, for which the growth was 103%.
Then `N#Cc1cnc2ccc(-c3cnc4n[nH]nc4c3)cc2c1N1CCc2cc(F)c(Cl)cc21`, with -11.8% (active).
Then `CNC(=O)Nc1ccc(Nc2cc(-c3ccc(-n4cccn4)cc3)[nH]n2)c(C)c1`, with 129%; and `CN1CCN(Cc2ccc(NC(=O)c3cncc(C#Cc4cnc5ccc(N)nn45)c3)cc2C(F)(F)F)CC1`, with 67%; and `Cc1cc(=O)oc2cc(OCCCOc3ccc(/C=C/C(=O)Nc4ccc(Br)cc4)cc3)ccc12`, with 82.9%.
The result for `C/C(CC1(O)C(=O)Nc2ccccc21)=N\O` (stereo unspecified) reads 70.6%; that for `Cc1ccc2c(n1)C(=O)C(Cl)=C(Nc1ccccc1C(=O)OC(C)(C)C)C2=O`, 92.3%; that for `COc1ccc(/C=N\NC(=O)c2cnn(CC(O)c3ccccc3)c2N)cc1OCc1ccc(Cl)cc1` (stereo unspecified), 48%.
Take `NC(N)=NS(=O)(=O)c1ccc(N=Nc2c(N)nn(-c3ccc([N+](=O)[O-])cc3[N+](=O)[O-])c2N)cc1`: the growth is 94.5%.
Consider `COc1ccccc1Cn1cc(C#N)c(N)c1C(=O)c1ccc(Br)cc1`, for which the growth is 77.7%.
Then `CC(=C(c1ccc(OCCN2CCCC2)cc1)c1ccc(OCCN2CCCC2)cc1)c1ccc(Cl)cc1`, with 86.5%; and `CCN(CC)CCOc1ccc(C(=C(C)Cc2ccc(OC)cc2)c2ccc(OCCN(CC)CC)cc2)cc1`, with 85.7%; and `Fc1ccc(-c2cn3c(-c4c[nH]c5ccc(Br)cc45)csc3n2)cc1`, with 91.3%.
For the compound `CC1=C(C)C(=O)C(Nc2cccc(C(=O)OC(C)(C)C)c2)=CC1=O`, the growth is 66.9%.
Regarding `CSc1ccc(/C(=N/N=C(N)N)c2ccc(Cl)cc2)cc1`, the growth was -21.6% (active).
Then `O=C(/C=C/Nc1ccc(S(=O)(=O)Nc2ncccn2)cc1)c1ccc(N=Cc2c(O)[nH]c3ccccc23)cc1`, with 98.5%; and `N#Cc1c(-c2cccs2)cc(-c2cnccn2)nc1SCC(=O)N/N=C/c1cccs1`, with 25.5%.
Then `O=S(=O)(NCCCNc1nccc(-c2[nH]c(-c3ccccc3)nc2-c2ccc(F)c(O)c2)n1)c1ccccc1`, with 114%.
Then `CC1(C)CC[C@]2(C(=O)NCCCCCCN(CCCN)CCCN)CC[C@]3(C)C(=CC[C@@H]4[C@@]5(C)CC[C@H](O)C(C)(C)[C@@H]5CC[C@]43C)[C@@H]2C1`, with 117%; and `CCOC(=O)c1c(NCC(=O)Nc2cccc([N+](=O)[O-])c2)sc(C(C)=O)c1C`, with -75.3% (active).
Consider `O=c1oc2ccc(-c3ccc(F)cc3F)cc2c(=O)n1-c1ccc(Br)cc1F`, for which the growth was 37.4%.
The result for `Cc1ccc2c(n1)C(=O)C(Cl)=C(Nc1cccc(C(=O)OC(C)(C)C)c1)C2=O` reads 66.6%; that for `C/C(=C(\c1ccc(O)cc1)c1ccc(OCCN2CCCCCC2)cc1)c1ccc(Cl)cc1`, -91% (active); that for `CC1=C(C)C(=O)C(Nc2cccc(C(F)(F)F)c2)=C(Br)C1=O`, 86.4%.
On to `CC(C)C(/C=C/c1[nH]ncc1-c1cc(Cl)ccc1O)N1CCOCC1` (stereo unspecified), for which the growth is 81.7%.
Then `Fc1cccc(Cl)c1/C=N/Nc1nc(N/N=C/c2c(F)cccc2Cl)nc(N2CCCCC2)n1`, with 52.8%.
Then `COc1ccc(C2C(C#N)=C(/N=C/c3ccc(Cl)cc3)Oc3c2sc2c(C)cccc32)cc1` (stereo unspecified), with -11.5% (active); and `O=C(CCCCCCNC(=O)C(O)(O)C(F)(F)F)Nc1ccc(Cl)cc1`, with 9% (active).
Then `O=C1C(SCc2ccccc2)=C(Cl)CN1c1ccc(Cl)cc1`, with 114%; and `Cc1ccc(-c2nc(SCC(=O)c3ccccc3)nc(Nc3ccc(S(N)(=O)=O)cc3)c2C#N)cc1`, with 104%.
For the compound `O=C1C(N2CCN(c3ccccc3)CC2)=C(Cl)C(=O)c2ncccc21`, the growth was 104%.
`C#Cc1nc(C(=O)NCCCCCCC(=O)NO)cs1`: the growth is -95.1% (active).
The result for `C[C@H](Nc1ncnc2ccc(-c3cnc(Cl)c(NS(C)(=O)=O)c3)cc12)c1ccccc1` reads -23.8% (active).
